{"source": "ChEMBL document CHEMBL3433997", "about": "“St. Jude Leishmania screening dataset” (2016)", "format_in_all_cases": "functional", "key": {"[1]": {"biological_target": "Solute carrier family 2, facilitated glucose transporter member 1 (Homo sapiens) (UniProt P11166)", "sequence (P11166 whole entry)": "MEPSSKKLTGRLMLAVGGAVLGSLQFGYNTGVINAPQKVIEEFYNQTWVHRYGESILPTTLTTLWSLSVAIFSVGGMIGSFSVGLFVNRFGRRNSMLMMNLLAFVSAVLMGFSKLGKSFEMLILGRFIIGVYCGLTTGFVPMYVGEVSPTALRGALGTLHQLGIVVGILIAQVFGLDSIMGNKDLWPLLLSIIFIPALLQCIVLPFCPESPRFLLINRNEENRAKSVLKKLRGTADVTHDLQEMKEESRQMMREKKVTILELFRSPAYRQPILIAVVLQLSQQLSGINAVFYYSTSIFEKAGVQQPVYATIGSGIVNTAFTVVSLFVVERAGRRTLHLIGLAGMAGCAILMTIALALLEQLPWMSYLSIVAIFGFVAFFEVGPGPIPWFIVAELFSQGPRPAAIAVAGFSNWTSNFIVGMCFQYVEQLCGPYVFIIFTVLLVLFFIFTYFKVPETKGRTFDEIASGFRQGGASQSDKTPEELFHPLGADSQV", "assay": "ST_JUDE_LEISH: Cytotoxicity at 2uM final concentration against transgenic Leishmania Mexicana promastigotes LmGLUT1 that are glucose transport deficient and complemented with the human glucose transporter GLUT1. Activity is measured by DNA content using SYBR green in vitro"}, "[2]": {"biological_target": "Hexose transporter 1 (Plasmodium falciparum) (UniProt O97467)", "assay": "ST_JUDE_LEISH: Cytotoxicity at 2uM final concentration against transgenic Leishmania Mexicana promastigotes LmPfHT that are glucose transport deficient and complemented with the Plasmodium falciparum hexose transporter. Activity is measured by DNA content using SYBR green in vitro"}, "[3]": {"biological_target": "Glucose transporter (Leishmania mexicana) (UniProt O61059)", "assay": "ST_JUDE_LEISH: Cytotoxicity at 2uM final concentration against transgenic Leishmania Mexicana promastigotes LmGT2 that are glucose transport deficient and complemented with the L. Mexicana glucose transporter 2. Activity is measured by DNA content using SYBR green in vitro"}}, "data": [{"smiles": "COc1ccc2nccc([C@@H](O)CN3CCC(NCc4cc5ccccc5s4)CC3)c2c1", "values": [{"measurement": "inhibition", "setting": "[1]", "result": 5.41, "unit": "%"}, {"measurement": "inhibition", "setting": "[2]", "result": 10.3, "unit": "%"}, {"measurement": "inhibition", "setting": "[3]", "result": 0.03, "unit": "%"}]}, {"smiles": "CCc1c(C)nc(-n2nc(C)cc2NC(=O)c2ccc(OC)cc2OC)[nH]c1=O", "values": [{"measurement": "inhibition", "setting": "[1]", "result": 30.4, "unit": "%"}, {"measurement": "inhibition", "setting": "[2]", "result": 31.7, "unit": "%"}, {"measurement": "inhibition", "setting": "[3]", "result": 8.75, "unit": "%"}]}, {"smiles": "NCCCCNc1cc(-c2ccnc(Nc3cccc(Cl)c3)n2)ccn1", "values": [{"measurement": "inhibition", "setting": "[1]", "result": 60.5, "unit": "%"}, {"measurement": "inhibition", "setting": "[2]", "result": 71.8, "unit": "%"}, {"measurement": "inhibition", "setting": "[3]", "result": 76.5, "unit": "%"}]}, {"smiles": "O=C(Nc1ccc(-c2nc3ccccc3[nH]2)cc1)c1ccc(S(=O)(=O)N2CCCCCC2)cc1", "values": [{"measurement": "inhibition", "setting": "[1]", "result": 1.06, "unit": "%"}, {"measurement": "inhibition", "setting": "[2]", "result": 2.45, "unit": "%"}, {"measurement": "inhibition", "setting": "[3]", "result": 1.91, "unit": "%"}]}, {"smiles": "CC(=O)Nc1ccc(OCCN(Cc2ccccc2OC(F)(F)F)c2ccc(C(F)(F)F)c(C#N)c2)c(Cl)c1", "values": [{"measurement": "inhibition", "setting": "[1]", "result": 2.43, "unit": "%"}, {"measurement": "inhibition", "setting": "[2]", "result": 2.88, "unit": "%"}, {"measurement": "inhibition", "setting": "[3]", "result": 4.14, "unit": "%"}]}, {"smiles": "O=C(/C=C/c1ccc(Cl)c(Cl)c1)N1CCC(CCN2CCC(c3c[nH]c4cnccc34)CC2)CC1", "values": [{"measurement": "inhibition", "setting": "[1]", "result": 16, "unit": "%"}, {"measurement": "inhibition", "setting": "[2]", "result": 11.9, "unit": "%"}, {"measurement": "inhibition", "setting": "[3]", "result": 5.81, "unit": "%"}]}, {"smiles": "CCOC(=O)c1ccc(NC(=O)N(Cc2ccc(-c3ccc(CN4CCNCC4)cc3)cc2)C2CCN(Cc3ccccc3)CC2)cc1", "values": [{"measurement": "inhibition", "setting": "[1]", "result": 3.61, "unit": "%"}, {"measurement": "inhibition", "setting": "[2]", "result": 2.86, "unit": "%"}, {"measurement": "inhibition", "setting": "[3]", "result": -1.08, "unit": "%"}]}, {"smiles": "Cc1cc(N(CCO)CCCN2CCCCC2)nc(Nc2ccc(Cl)cc2)n1", "values": [{"measurement": "inhibition", "setting": "[1]", "result": 1.77, "unit": "%"}, {"measurement": "inhibition", "setting": "[2]", "result": 1.35, "unit": "%"}, {"measurement": "inhibition", "setting": "[3]", "result": 2.41, "unit": "%"}]}, {"smiles": "CCCOC(=O)c1ccc(OCCCON2C(=N)N=C(N)NC2(C)C)cc1", "values": [{"measurement": "inhibition", "setting": "[1]", "result": 2.28, "unit": "%"}, {"measurement": "inhibition", "setting": "[2]", "result": -0.38, "unit": "%"}, {"measurement": "inhibition", "setting": "[3]", "result": 5.01, "unit": "%"}]}, {"smiles": "CC(=O)Nc1cccc(C(=O)Nc2ccc(-c3cccc(-c4nc5cc(F)ccc5[nH]4)c3)cc2)c1", "values": [{"measurement": "inhibition", "setting": "[1]", "result": 4.65, "unit": "%"}, {"measurement": "inhibition", "setting": "[2]", "result": 4.15, "unit": "%"}, {"measurement": "inhibition", "setting": "[3]", "result": 5.47, "unit": "%"}]}, {"smiles": "FC(F)(F)c1cccc(Nc2nc(-c3ccccc3)nc3ncccc23)c1", "values": [{"measurement": "inhibition", "setting": "[1]", "result": 3.41, "unit": "%"}, {"measurement": "inhibition", "setting": "[2]", "result": 2.83, "unit": "%"}, {"measurement": "inhibition", "setting": "[3]", "result": 3.04, "unit": "%"}]}, {"smiles": "CS(=O)(=O)CCNCc1cccc(-c2cc3c(Nc4ccc(OCc5ccccc5)cc4)ncnc3cn2)c1", "values": [{"measurement": "inhibition", "setting": "[1]", "result": 13.7, "unit": "%"}, {"measurement": "inhibition", "setting": "[2]", "result": 10.7, "unit": "%"}, {"measurement": "inhibition", "setting": "[3]", "result": 6.71, "unit": "%"}]}, {"smiles": "Cc1cc(N[C@@H](CC(C)C)C(=O)NCCOc2ccccc2)nc(NCCc2ccccc2)n1", "values": [{"measurement": "inhibition", "setting": "[1]", "result": 1.89, "unit": "%"}, {"measurement": "inhibition", "setting": "[2]", "result": 0.4, "unit": "%"}, {"measurement": "inhibition", "setting": "[3]", "result": 2.69, "unit": "%"}]}, {"smiles": "COc1cc2c(cc1OC)CN(CCc1ccc(NC(=O)c3cc4cc(OC(F)(F)F)ccc4[nH]3)cc1)CC2", "values": [{"measurement": "inhibition", "setting": "[1]", "result": 3.34, "unit": "%"}, {"measurement": "inhibition", "setting": "[2]", "result": 3.67, "unit": "%"}, {"measurement": "inhibition", "setting": "[3]", "result": 1.17, "unit": "%"}]}, {"smiles": "COc1cc(C2CCCCC2)c(OC)cc1CC1c2cc(O)c(Cl)cc2CCN1C", "note": "(stereo not given)", "values": [{"measurement": "inhibition", "setting": "[1]", "result": 3.83, "unit": "%"}, {"measurement": "inhibition", "setting": "[2]", "result": -0.22, "unit": "%"}, {"measurement": "inhibition", "setting": "[3]", "result": 12.9, "unit": "%"}]}]}
